FLuc inh – blocks purified firefly luciferase enzyme activity; 76,000 tested, 2.5% active; Potency, µM (titrated, usually from 115 µM), usual class: inhibitors; P08659; purified P. pyralis luciferase, luminescence, biochemical; also: nearly all actives have a fitted effect of over 65% in size
Target sequence (P08659 whole entry, looked up): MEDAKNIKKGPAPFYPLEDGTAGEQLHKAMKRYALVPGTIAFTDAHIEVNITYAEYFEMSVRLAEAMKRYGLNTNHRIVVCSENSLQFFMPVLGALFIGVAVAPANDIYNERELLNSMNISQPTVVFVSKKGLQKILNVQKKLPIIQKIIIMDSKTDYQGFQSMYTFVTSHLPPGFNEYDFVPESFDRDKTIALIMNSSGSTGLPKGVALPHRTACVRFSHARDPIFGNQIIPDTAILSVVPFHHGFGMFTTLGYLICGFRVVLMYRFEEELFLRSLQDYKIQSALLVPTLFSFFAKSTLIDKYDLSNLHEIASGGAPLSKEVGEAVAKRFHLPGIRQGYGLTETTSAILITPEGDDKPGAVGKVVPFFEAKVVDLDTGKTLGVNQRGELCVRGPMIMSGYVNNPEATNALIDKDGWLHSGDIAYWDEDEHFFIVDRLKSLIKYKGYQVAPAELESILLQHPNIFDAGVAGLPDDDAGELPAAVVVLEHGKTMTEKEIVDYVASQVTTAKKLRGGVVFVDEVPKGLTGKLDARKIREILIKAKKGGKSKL
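Purified 10nM P. pyralis luciferase with 10uM D-luciferin and 10uM ATP in 50mM Tris acetate pH 7.5, 10mM Mg acetate, 0.01% Tween-20, 0.05% BSA. qHTS titration; luminescence read by CCD imager.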
3T3 cytotox – cytotoxic compounds in NIH 3T3 cells; AID 1345082; 94,000 tested, 4.3% active; NIH 3T3 viability, CellTiter-Glo ATP luminescence, 48-72 h; Potency, µM (highest dose often 96.7 µM), for the others: at the top dose activity change, negative = cytotoxicity, most hits filed as inhibitors; also: nearly all actives have a fitted effect of over 55% in size
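ATP-dependent luminescence (CellTiter-Glo) served as the viability signal for NIH 3T3 cells treated with compound for 48 or 72 hr at 37 °C.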
HEK293 tox – HEK 293 cell cytotoxicity; HEK 293 viability, ATP luminescence (CellTiter-Glo), 48-72 h; Potency, µM (doses to about 115 µM), inactives show at the highest dose activity change, negative = cytotoxicity, usual class: inhibitors; 94,000 tested, 6.6% active; also: nearly all actives have a fitted effect of over 60% in size
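250 HEK 293 cells/well; compound by pintool; incubated 48 or 72 hr at 37 degree Celsius; CellTiter-Glo added, 10 min RT, luminescence imaged.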
NPR1 antag – human Npr1 receptor antagonism; 76,000 tested, 1.6% active; P16066; AID 1347048; HEK293 hNpr1 GloSensor cGMP, ANP-stimulated luminescence; Potency, µM (highest dose often 46.3 µM), inactives show at the highest dose activity change, negative = inhibition, hits mostly inhibitors; calls by dose curve; also: nearly all actives have a fitted effect of over 60% in size
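Compound pre-incubated 30 min at room temperature on GloSensor-loaded HEK293 cells stably carrying hNpr1 and the pGS-40F cGMP biosensor. Stimulation uses hNppA at 0.1 nM final; luminescence is taken at baseline and 20 min post-agonist.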
GPT2 inh – GPT2 alanine aminotransferase inhibition | Q8TD30 | 100,000 tested, 0.25% active | AID 1671188 | Potency, µM (top dose mostly 57.7 µM), inactives show top-dose activity change, negative = inhibition, actives largely listed as inhibitors | Recombinant GPT2, coupled pyruvate oxidase/HRP Amplex Red fluorescence; also: nearly all actives have a fitted effect of over 60% in size
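Recombinant GPT2 (10ng/uL) with 250uM a-KG and 2mM L-alanine, 30 min at room temperature, in HEPES pH 7.5 buffer. Pyruvate detected by pyruvate oxidase/HRP/Amplex Red fluorescence after 30 min in the dark; AOA (50uM) as positive control.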
The depositor's hits bear a star; i = inactive; ? = inconclusive; . = not tested or not shown; ! = not active in a repeat; [ ] = another dose, or the depositor's remark. Sampled rows, rich in hits. Any-hit rate of the full collection: about 10%. Unless noted, calls follow the shape of the dose curve; as a rule, active = well fitted curve in the direction sought with a large enough effect; inconclusive = small, poorly fitted or top-dose-only effect, or another doubt; inactive = no such curve, though single readings can be large; an effect the other way counts as inactive or inconclusive. % is scaled to controls: 0 for no effect and ±100 for the full control effect; potency is read from the fitted curve at half-maximal effect.

SMILES	FLuc inh	3T3 cytotox	HEK293 tox	NPR1 antag	GPT2 inh
CN(C)CCNC(=O)c1nc2nc(-c3ccccc3)c(-c3cccc(Cl)c3)cc2n1C	i	10µM*	28.2µM*	-20.5%[70.6 µM]	-8.9%[88.5 µM]
CCOc1ccc(C(=O)NC2CCN(c3cc(-c4ccc(F)cc4)[nH]n3)CC2)cc1OCC	i	?	39.8µM*	2.5%	i
COc1ccc(-n2cc(CN3C[C@@H](C)O[C@@H](C)C3)c(-c3cccc(F)c3)n2)cc1	i	-19.1%	?	-1.1%	-6.0%
c1cc(CNC[C@H]2Cn3cc(-c4ccc5c(c4)OCCCO5)nc3CO2)ccn1	44.7µM*	-19.7%[138 µM]	-17.7%[172 µM]	-1.9%[70.6 µM]	-9.2%[88.5 µM]
CCC1(CC)CC1C(=O)NCc1cc2c(nc1OC)CN(C1CCCC1)C2=O (stereo not given)	i	-25.6%	?	-9.2%	-29.5%
Cn1ncc2c(C(=O)NC3CC3)cc(-c3cccnc3)nc21	.	39.8µM*!	63.1µM*!	.	4.9%[88.5 µM]
O=C(C1CCCC1)N1CCCC(n2cc(-c3nc(-c4ccccc4)no3)nn2)C1 (stereo not given)	?	?	?	12.6µM*	i
CC1Oc2ccc(NC(=O)c3ccccc3F)cc2CN(Cc2ccccc2F)C1=O (stereo not given)	i	?	?	-0.4%	2.4%
O=C(NCc1ccc(N2CCOCC2)cc1)c1ccc(N2CC3CC(C2)[C@H]2CCCC(=O)N2C3)nc1 (stereo not given in full)	i	i	14.6%	3.3%	i
N#Cc1cc(CN2CCCC(C(=O)Nc3cccc(-c4ccc(F)cc4)c3)C2)c[nH]1 (stereo not given)	i	17.8µM*	25.1µM*	-24.9%	-9.1%
O=C1NCc2ccccc2CC12CCN(Cc1ccc(-c3ccccc3)cc1)C2 (stereo not given)	.	35.5µM*	35.5µM*	.	i
Cc1nc(-c2cccc(Cl)c2)n(CC(=O)Nc2ccccc2F)c(=O)c1CCO	i	?	44.7µM*	-14.9%	i
COc1ccc(-n2nc(C)c([C@@H]3C=C[C@@H](NCc4ccc(C(C)C)cc4)C3)c2C)cc1	25.1µM*	31.6µM*	31.6µM*	?	0.9%[88.5 µM]
COCC(=O)N[C@H]1CO[C@H]2[C@@H]1OC[C@@H]2Nc1nccc(-c2cccc(F)c2)n1	i	?	100µM*	2.6%[70.6 µM]	0.1%[88.5 µM]
CC(C)c1ccc(CN2CCc3ncc(C(=O)Nc4ccccc4)n3CC2)cc1	i	28.2µM*	31.6µM*	-24.9%[70.6 µM]	-22.8%[88.5 µM]
CC1=C[C@@H](CNC(=O)Cn2cnnn2)[C@H](C(C)C)C[C@H]1Cc1nc2ccncc2[nH]1	i	-26.2%[174 µM]	?	2.1%[70.6 µM]	-3.1%[88.5 µM]
COc1cc(F)ccc1-c1nccc2c(=O)cc(N(C)C3CCOCC3)oc12	i	?	-31.7%[172 µM]	6.2%[70.6 µM]	3.0%[88.5 µM]
O=c1cc(N2CCOCC2)oc2c(NCc3ccc(F)cc3)nccc12	i	25.1µM*	?	3.9%[70.6 µM]	-23.9%[88.5 µM]
COc1ccc(CN2CCCC23Cc2ccccc2N(C(=O)c2ccc(Cl)cc2)C3)cc1 (stereo not given)	.	?	?	.	-12.4%
CCc1noc(-c2cccn3c(CNC(=O)Cc4cccc(F)c4)nnc23)n1	i	-26.4%	-9.2%	-11.1%	i
COc1ccc(CC(=O)N2CCCC2C(=O)N2CCCC2c2nc3ccncc3[nH]2)cc1 (stereo not given)	.	-11.7%	-1.3%	.	0.6%
CN1CCC(NC[C@H]2O[C@H](Cc3cc(-c4ccc(F)cc4)on3)CC[C@@H]2O)CC1	i	89.1µM*	?	?	3.2%[88.5 µM]
COc1ccc(NC(=O)CC2CCCN(c3cnn(CC4CC4)c(=O)c3)C2)cc1 (stereo not given)	i	28.2µM*	?	0.2%	-9.0%
COc1ccccc1-c1cccc(CN2CCCC(C(=O)NCc3ccc(F)cc3)C2)c1 (stereo not given)	.	31.6µM*	31.6µM*	.	i
CN(Cc1ccccc1)C(=O)[C@@H]1Cc2nc[nH]c2CN1	i	-10.6%[174 µM]	-5.2%[230 µM]	6.0%[70.6 µM]	-4.2%[88.5 µM]
SMILES	FLuc inh	3T3 cytotox	HEK293 tox	NPR1 antag	GPT2 inh
O=C(CN1CC(=O)NC1=O)NCc1noc(-c2ccc3c(c2)OCO3)n1	i	-8.8%	?	10.2%	i
Cc1ccc(Cn2c(C3CCN(C(=O)c4cc(C)cc(C)c4)CC3)n[nH]c2=O)cc1	i	-25.3%	?	3.1%	-7.7%
CN(C)c1ccc(CN2Cc3[nH]cnc3C[C@H]2c2nc(-c3ccccc3)no2)cc1	39.8µM*	?	?	-3.6%[70.6 µM]	-17.2%[88.5 µM]
COc1ccccc1Nc1ccnc(N2CCCC(C(=O)NCc3cccs3)C2)n1 (stereo not given)	.	31.6µM*	?	.	2.1%
O=C(NCc1ccco1)C1CCN(C(=O)c2ncn3c2COC(c2ccc(F)cc2)C3)CC1 (stereo not given)	22.4µM*	0.2%	2.3%	-3.9%	3.1%
COc1ccc(CCC(=O)N2CCC(c3n[nH]c(=O)n3-c3ccccc3)CC2)cc1	i	i	7.3%	5.0%	2.4%
COc1cccc(NC(=O)N2CCCC3(C2)Nc2cccnc2NC3=NC2CCCC2)c1 (stereo not given)	i	?	?	0.9%	-10.1%
O=c1cc(N2CCOCC2)oc2c(-c3ccc(F)c(Cl)c3)nccc12	i	17.8µM*	-11.6%[172 µM]	4.2%[70.6 µM]	3.3%[88.5 µM]
CC(C)Oc1ccc(C2(C(=O)N3C[C@@H](C)[C@](O)(C4CC4)C3)CCCC2)cc1	i	?	?	2.3%	-9.0%
Fc1ccc(-c2cc(CC3(NCc4ccc(OC(F)(F)F)cc4)COC3)no2)cc1	i	100µM*	79.4µM*	?	-11.0%[88.5 µM]
CCN(Cc1ccncc1)C(=O)c1cc(CN2CCC(Cc3ccccc3)CC2)on1	i	?	?	?	i
CC(=O)Nc1cccc(C(=O)NCCn2ccn3nc(-c4ccc(F)cc4)cc3c2=O)c1	20µM*	?	44.7µM*	0.0%	-0.5%
CN(C)c1ccc(CNC2(Cc3cc(-c4ccccc4)on3)COC2)cc1	i	-25.7%[174 µM]	89.1µM*	-7.0%[70.6 µM]	i
C[S+](=O)([O-])N1CC2(CCN(C(=O)CCC(=O)O)C2)Cc2ccccc21 (stereo not given)	.	-15.9%	i	.	i
COc1ccc(-c2cc(-c3c(C)noc3C)cc3c2C(=O)N(C)C3)cn1	i	?	79.4µM*	?	i
Cc1cc(C)cc(-c2ccc(CN3CCCC3C(=O)NCc3cccs3)cc2)c1 (stereo not given)	.	?	?	.	-1.3%
Clc1ccccc1CNC1(Cc2cc(-c3ccccc3)on2)COC1	i	?	112µM*	-14.4%[70.6 µM]	0.5%[88.5 µM]
Cc1ccc(CCNC(=O)c2cc3c(=O)[nH]c(C)cn3n2)cc1	?	-9.8%	-6.0%	2.0%	-1.3%
CC1CCCC(C)N1C(=O)c1cc(-c2ccc(F)cc2)c2nncn2n1 (stereo not given)	.	?	-26.2%	.	-0.5%

Assay outcomes as filed in PubChem.
